Inconclusive results are not listed. Values without a mark were called inactive. Activity calls are given as the source filed them. Calls follow the shape of the dose curve; as a rule, active = well fitted curve in either direction with a large enough effect (not every such curve was filed as active); inconclusive = small, poorly fitted or top-dose-only effect, or another doubt; inactive = flat fitted curve, though single readings scatter.
Test: NFAT Signaling Pathway (AID 444);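 also: carbachol stimulus at about its EC50 of 1 µM final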
Conditions: Jurkat NFAT-bla M1, carbachol, beta-lactamase ratio, 5 h; at 17.2 µM (top of the series) unless noted
In short: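 Read-out: CCF4 FRET ratio (460 nm/530 nm) after 1 h RT dye loading, used for %activity and AC50 from titration series. Cells: Jurkat NFAT-β-lactamase/M1 line, treated with compound plus 1 uM carbachol for 5 h, 37 °C.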
% is scaled to controls: 0 for no effect and ±100 for the full control effect.

Q: For `COC(=O)C(NC(C)=O)(Nc1ccc(Br)cn1)C(F)(F)F` (stereo not given), which activity change, negative = inhibition is on record?
A: 3.2%

Q: Which activity change, negative = inhibition does the source give for `CCCOc1cccc(C2/C(=C(/O)c3ccccc3)C(=O)C(=O)N2CCN(C)C)c1` (stereo not given) here?
A: 24.1%

Q: For `Nn1c(SCC(=O)Nc2ccc3c(c2)OCCO3)nnc1C(F)(F)F`, which activity change, negative = inhibition is on record?
A: -1.93%

Q: For `CCOc1nc(SC(C(C)=O)C(=O)Nc2ccccc2)nc(N(C)C)n1` (stereo not given), which activity change, negative = inhibition is on record?
A: 19.9%

Q: With `CCOC(=O)c1[nH]c2ccc(OC)cc2c1NC(=O)CCN1CCCC(C)C1` (stereo not given) as the molecule, how does the activity change, negative = inhibition read?
A: -82.5% (active)

Q: Which activity change, negative = inhibition does the source give for `COc1ccc(/C(O)=C2/C(=O)C(=O)N(CCCN(C)C)C2c2ccccc2)cc1Cl` (stereo not given) here?
A: -3.88%

Q: For `CC(C(=O)N1CCOCC1)N1C(=O)c2ccccc2C1=O` (stereo not given), which activity change, negative = inhibition is on record?
A: -4.66%

Q: Which activity change, negative = inhibition does the source give for `c1coc(CNc2ncnc3ccccc23)c1` here?
A: -14.7%

Q: With `CC(=O)OCc1c(COC(C)=O)[n+](=O)c2ccccc2n1[O-]` as the molecule, how does the activity change, negative = inhibition read?
A: -3.2%

Q: With `COc1cccc(OC)c1OCCN1CCN(C(=O)c2ccco2)CC1` as the molecule, how does the activity change, negative = inhibition read?
A: -6.56%

Q: For `CCc1ccc2c(c1)C(C)=CC(C)(C)N2`, which activity change, negative = inhibition is on record?
A: 7.21%

Q: For `COC(=O)/C=c1/s/c(=C(\C#N)C(=O)NCc2ccco2)n(-c2ccccc2)c1=O`, which activity change, negative = inhibition is on record?
A: -25.7%

Q: With `CN(C)CC(O)COc1ccc(-c2ccc(C#N)cc2)cc1` (stereo not given) as the molecule, how does the activity change, negative = inhibition read?
A: 11.2%

Q: With `COc1cccc(C(=O)N2CCN(S(=O)(=O)Cc3ccccc3)CC2)c1OC` as the molecule, how does the activity change, negative = inhibition read?
A: 18.1%

Q: Which activity change, negative = inhibition does the source give for `Cn1c(=O)c2c(nc(OCc3cccnc3)n2Cc2ccccc2)n(C)c1=O` here?
A: -6.31%

Q: For `O=C(c1cncc(Br)c1)N1CCCc2ccccc21`, which activity change, negative = inhibition is on record?
A: -6.51%

Q: For `CCOC(=O)CNS(=O)(=O)c1cc(-c2nn(C)c(=O)c3ccccc23)ccc1C`, which activity change, negative = inhibition is on record?
A: -12.6%

Q: With `COC(=O)c1ccccc1N1C(=O)[C@@H]2C(c3ccc(Br)cc3)=NO[C@@H]2C1=O` as the molecule, how does the activity change, negative = inhibition read?
A: 19.8%

Q: For `CCOC(=O)CSc1nc(N(C)C)nc(N(C)C#N)n1`, which activity change, negative = inhibition is on record?
A: -3.44%

Q: For `O=C(O)c1c[nH]c2ccc(S(=O)(=O)N3CCOCC3)cc12`, which activity change, negative = inhibition is on record?
A: -7.03%

Q: With `COC(=O)c1sccc1NC(=O)c1c(C)cc(=O)oc1C` as the molecule, how does the activity change, negative = inhibition read?
A: 8.6%

Q: With `Cc1cc(=O)n(CCC(=O)O)c2ccccc12` as the molecule, how does the activity change, negative = inhibition read?
A: 1.73%

Q: For `CCOC(=O)C1=C(c2ccccc2)NC(SCC(=O)Nc2ccccc2C)=C(C#N)C1c1ccco1` (stereo not given), which activity change, negative = inhibition is on record?
A: -6.28%

Q: With `O=S(=O)(c1ccc2ccccc2c1)N(CC(O)CN1CCOCC1)c1ccccc1` (stereo not given) as the molecule, how does the activity change, negative = inhibition read?
A: 4.35%

Q: For `CC1CN(C2CCN(S(=O)(=O)c3ccccc3)CC2)CC(C)O1` (stereo not given), which activity change, negative = inhibition is on record?
A: -20.4%

Q: Which activity change, negative = inhibition does the source give for `CC1(C)NC(=O)N(CC(O)COc2ccccc2C(=O)Nc2ccccc2)C1=O` (stereo not given) here?
A: 9.58%

Q: For `CN1CCN(/C=N/c2sc3c(c2C#N)CCCCC3)CC1`, which activity change, negative = inhibition is on record?
A: 11.9%

Q: With `N/C(CCN1CCOCC1)=N/O` as the molecule, how does the activity change, negative = inhibition read?
A: 2.54%

Q: With `C=C(Br)Cn1c(CCCC)nc2ccccc21` as the molecule, how does the activity change, negative = inhibition read?
A: 1.5%

Q: Which activity change, negative = inhibition does the source give for `O=C(O)c1ccc(COCC(F)(F)C(F)F)o1` here?
A: 28.1%

Q: Which activity change, negative = inhibition does the source give for `C=CCn1c(SCc2c(F)c(F)c(F)c(F)c2F)nc(O)cc1=O` here?
A: 25.9%

Q: Which activity change, negative = inhibition does the source give for `CC1(C)CC(=O)C(C=N)=C(O)C1` here?
A: 1.7%

Q: With `COCCN(Cc1ccccc1)P(=O)(O)c1ccccc1OCC(=O)O` as the molecule, how does the activity change, negative = inhibition read?
A: -4.16%

Q: With `COc1cc(-c2nn3c(-c4ccco4)nnc3s2)cc(OC)c1OC` as the molecule, how does the activity change, negative = inhibition read?
A: -0.323%

Q: Which activity change, negative = inhibition does the source give for `COc1cccc(OC)c1C(=O)N1CCN(S(=O)(=O)c2ccc(C)cc2)CC1` here?
A: -1.17%

Q: With `CC(NC(=O)NCCCC(=O)O)(C(F)(F)F)C(F)(F)F` as the molecule, how does the activity change, negative = inhibition read?
A: -1.55%

Q: Which activity change, negative = inhibition does the source give for `CC(C)OC(=O)CC1=NC(=O)CS1` here?
A: 8.36%

Q: With `Cc1cc(=O)oc2c(CN3CCN(C)CC3)c(O)c(Cl)cc12` as the molecule, how does the activity change, negative = inhibition read?
A: 25%

Q: For `Cc1nnc2n(-c3ccccc3)c(=O)c3c4c(sc3n12)CCCC4`, which activity change, negative = inhibition is on record?
A: -2.17%

Q: For `Cn1c(O)c(C=Nc2ccc(Cc3ccncc3)cc2)c(=O)n(C)c1=O`, which activity change, negative = inhibition is on record?
A: -10.1%

From PubChem BioAssay (NCATS)
